Data from the supplement of paper PMC11417369.
Whole data set: some 25,000 sequences, median “ln(normalized median fluorescence intensity)” near 6.7, cut for the highest 2% near 10. The list comes from a sample in which the highest values are over-represented; it also holds similar and randomly drawn sequences.

system: PfHDP1 homeodomain (GST-tagged); test: gcPBM binding intensity (ln(normalized median fluorescence intensity)); higher = stronger DNA binding
Procedure, shortened: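 Binding of GST-tagged P. falciparum DNA-binding domains, expressed in E. coli and used at about 25 μg on average, was carried out for 1 h in 1× PBS containing 1% milk, 0.2 mg/ml BSA, 0.5% salmon testes DNA and 0.03% Triton X-100. The target was an Agilent 4 × 180k array of primer-extended double-stranded 36-bp intergenic genomic probes plus negative controls, read with Alexa488 anti-GST antibody at 488 nm. Binding intensity is the highest Masliner-normalised natural-log median intensity across replicate spots of either probe orientation.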

| Sequence | gcPBM binding intensity (ln) |
| --- | --- |
| CCTCATCCACTATGCACACAAAAAAGAAATACACTA [CACACA_site3422] | 9.52 |
| TACATACATACATACACACATACATATGTATATATA [CACACA_site2480] | 7.37 |
| TAAAGATATAAATGCACACGTATTAAAAAAAAAATA [CACACA_site952] | 9.54 |
| CTATATAAAAAAATTGCACACATAAATATATACATA [CACACA_site8325] | 9.87 |
| TATATATATATATGTATGCACTTTAATTTTATAAGG | 9.31 |
| TACCCATGCATTTTTGCACACACATATATATATAAA [CACACA_site1429] | 10.7 |
| CATATATAAATATGTATGCACTTTAACAAAATGTAT | 7.25 |
| ACAAAAAAAATAAGCACACATATATATATATATATA [CACACA_site816] | 9.27 |
| TAGAAATATATTTATTGTACATTGTATATATTATAT [XGTACX_site7584] | 6.26 |
| ATGTTTTTTATTCTTCGTACGTATGAACGATAGTGT [XGTACX_site4225] | 6.71 |
| GTATAAAAATTTAGGAGTACAATATATTTATAATAT [XGTACX_site2127] | 6.5 |
| GATGATTCAATTTATGCACACTAAAAATTAATTATA [CACACA_site4308] | 10.1 |
| ATATATTTTTTAAACACACACATAAATATTTGTGTA [CACACA_site2879] | 6.8 |
| TTTGTTATTTTTTATTGTACTTTTTTTCTTTCATAA [XGTACX_site4302] | 7.03 |
| ACCCTCATATTATAGACACACACAAAAAAAATAAAA [CACACA_site7941] | 6.66 |
| GTACACTAATTATGTGCACACAAATTAAAGGTCTAC [CACACA_site146] | 11 |
| CATTTGCACCCGCACACACACATAAAAAGAAAAATA [CACACA_site4350] | 10.7 |
| TTATATTAATTTTGTTGTACTATTTGTGCATTAAAT [XGTACX_site4790] | 10.8 |
| GTACTTGTATTATGCACACATATAATTAAACATATA [CACACA_site3312] | 10.1 |
| ATATTTATAAATTGCACACAAATAATAACATTATAT [CACACA_site5322] | 10.6 |
| TTGTACATCTTTTGCACACGTAATGTTATTAAAATA [CACACA_site4827] | 10.7 |
| TAATATAATCTGAGTGCACACAAATAAATAAACATA [CACACA_site8032] | 11.2 |
| TGTTTGTAATTATGTATGCACTTTTTTGTATGTGTG [GTGCAC_site9668] | 7.52 |

| Sequence | gcPBM binding intensity (ln) |
| --- | --- |
| CCTAGAAAAAAGAACTGTACATATATATATAAATAT [XGTACX_site1680] | 6.65 |
| CATTAACAAATAAATGCACACATATATATAAATAAT [CACACA_site7892] | 9.2 |
| TTTTTTTTTTTTTTTGCACACTATATTTAATATAAG [CACACA_site2444] | 9.31 |
| GTAATATCAATATAAAGTACACACTATAGTATGTAT [XGTACX_site4714] | 6.4 |
| ATGTCAAACATTTGCACACAAAAAAATAAAAATTAA [CACACA_site692] | 10.6 |
| TATATATAATATTATACACACATATCTGCATAATAT [CACACA_site4202] | 7.05 |
| TTTATTAATAGACACACACACACACGCAAAATAAAA [CACACA_site6255] | 7.16 |
| TAATAAATCCTATATAGTACATATATGCAAGTATGT [XGTACX_site3955] | 6.97 |
| CTTGTCATTTGGCACACACACATGTATAGGTTATTA [CACACA_site5656] | 6.72 |
| CCTTTTTTTTTTTTATGTACTAAAATAAAATTAGAA [XGTACX_site5956] | 6.14 |
| TTTGTTCTTTTTGAAGTGCACTGAAATATAACAAAA | 10.9 |
| GCGTGTGTACAATGAGTGCATATCTAAAGGGAAGAT | 9.43 |
| TTTTTCCCCCTTTTTTTGATTTTTATCTTAATTCTA [TGCATGCA_negctrl_site287] | 5.85 |
| AAAATTAACCGTAACACACACACATATAAATATGTA [CACACA_site7791] | 6.55 |
| ATTTCTCTATCGTAATGTACATAAAAAAGAAAAACA [XGTACX_site6374] | 6.63 |
| TTAATATAACTTTTTGCACACTTAATTTTTTTTTTT [CACACA_site3364] | 10.2 |
| TGTATTAAAAATTTGGTGCAACTTTTACATAATAAT | 10.8 |
| ATAGAACTATATTGCACACATAATATATATATATAT [CACACA_site3189] | 10.7 |
| TTTATATATAAATATATATATATATATATATATATA [TGCATGCA_negctrl_site121] | 9.28 |
| AAAGAATACAAAATTGCACACATATTGTGAAAATGT [CACACA_site9327] | 9.59 |
| TAAACATAAATATGCACACATATACATATATTCATA [CACACA_site2667] | 9.75 |
| AAAAAATTAATAAAAACACACAAAAAAAATAAACAA [CACACA_site1907] | 6.94 |
| AAAAAATTATACCTTTGTACATAAATAAAATATTAT [XGTACX_site418] | 6.23 |

| Sequence | gcPBM binding intensity (ln) |
| --- | --- |
| AAATAAAATTTTATGTGTACGCAAAAAGTTGTAAGC [XGTACX_site8911] | 7.29 |
| ACCAATAAATATTTGGTGCATACATATATATATATA | 10.5 |
| TTTTGGCTGATCAGATTTAACAAAAAAAAAAAAAAA [CACACA_negctrl_site671] | 6.06 |
| TAATATAATGATGCAGTGCATATGTTAAAATGAAAA | 8.68 |
| AAAATACATAAACACACACACACACCGATATATATA [CACACA_site9186] | 7.14 |
| TAGATAAAATGAACATGTACTCATCTTAATATATAT [XGTACX_site34] | 6.23 |
| TTTCTAATTTATATCACACACATATATTTATAGTAA [CACACA_site6280] | 6.53 |
| CTTATGTGCATACCTACACACTTACCTATATTTATA [CACACA_site7411] | 9.67 |
| AAATGTGTTAATGTGCGTACACATATATATAATATT [XGTACX_site2792] | 6.66 |
| AGAAAGAAGATATATACACACAAAAAAAGATATATA [CACACA_site6779] | 6.75 |
| TATGGAAGAAAATATACACACAAAAAAAAAAAATGT [CACACA_site1486] | 6.58 |
| TTATGTTATATAAAAAGTACAAATTTTTTTTAATTA [XGTACX_site3435] | 5.94 |
| TAATATACTTAATACACACACGAATATTTATAAATA [CACACA_site6675] | 6.97 |
| GTAAATATGTTTATTAGTACACATATGAAAATAAAT [XGTACX_site5820] | 6.42 |
| TAAATAGATGTTTTATGTACGTATAAATAAAAAAAA [XGTACX_site3412] | 6.29 |
| TCGTACTTGTATTATGCACACATATAATTAAACATA [CACACA_site9089] | 10.5 |
| TATATATATATATATATTAATAATTAATATAAAAGA [XGTACX_negctrl_site32] | 9 |
| GGATTTATTTTATATACACACATACCTATATTTATA [CACACA_site7084] | 6.84 |
| GCACACATATAATTAAACATATATTTGTATTATTTT [GTGCAC_negctrl_site327] | 6.5 |
| ATTATGTTATTATTTTGTACACATAAATAATACGTT [XGTACX_site816] | 6.61 |
| TATACAAACTATGATGCACACATATATATATGTATA [CACACA_site8327] | 8.97 |
| AAAAAAAAAAGACACACACACAAAAAAAGATATATA [CACACA_site6645] | 6.58 |
| GCAAGGTCCACACTGGTGCATTAAAAATAAAATATA [GTGCAC_site9956] | 10.4 |

| Sequence | gcPBM binding intensity (ln) |
| --- | --- |
| TGATATTTAAATTTTGCACACGCATATGAAATTAGG [CACACA_site1034] | 10.1 |
| AAAATATATTCAACTTGTACATATATATATATATAT [XGTACX_site7629] | 9.4 |
| AAAAATTAAATAAATTTACACACTAATAATTACATA [CACACA_site8260] | 6.3 |
| TGAACATATTAAAATTGTACATATGCACAATATGTA [XGTACX_site6801] | 9.28 |
| TACATAAAATATATCACACATATAATATATATATAT [CACACA_site5834] | 8.54 |
| TATCATATATAAAGAGGTACGTAAGAATAGAAAATT [XGTACX_site798] | 7.27 |
| AAATAAAAATTAAAAAAATAGAAACGAATTGAATGC [TGCATGCA_negctrl_site365] | 6.69 |
| TAATATATATAAACATGTACAAATCAAAAACAAAAG [XGTACX_site4076] | 7.52 |
| TCATACATTTTCCTTGCACACATTTATAATTAATGT [CACACA_site614] | 8.95 |
| TTATATTTTCAGAATAGTACACATATATACATATAT [XGTACX_site2519] | 6.46 |
| AAAAATAAAAAAATAAAAAATAAAAAAATAAAAAAT [CACACA_negctrl_site1425] | 6.64 |
| CATTAATAAAAAAAAAGTACAAAAAATATATATATT [XGTACX_site2091] | 6.88 |
| CATTTTATTTTCTTTGTGCACAAAAATATTTTTTCT | 10.8 |
| AAAAAAAAAAAATGTGTGCACATTATTTCAACTTAA | 10 |
| TGTGTGTGTATATGTGTGCACATATAAAATAGAAGA [GTGCAC_site9714] | 10.5 |
| TGTTATTACTTTATATCATCTTAAAATAAGCATATT [CACACA_negctrl_site1501] | 6.26 |
| GTTCTTTCAAATTATACACACCAAAAAAAAAAAAAA [CACACA_site5660] | 6.62 |
| TTTTTTATTATTATGTGTACGAATATGTGCATATAA [XGTACX_site1364] | 9.93 |
| GTATATCACACATTTGCATGTTGTCAATAGTTTATC [TGCATGCA_site134] | 6.93 |
| AAAAATAGAGCAGCTCTCATATTTTTATGTGCAATA [CACACA_negctrl_site837] | 10.6 |
| ATATTGATACATCCAATACACACTACATATAATGAT [CACACA_site1874] | 6.82 |
